Measurements reported in PubChem BioAssay (EPA / NIEHS).
Calls of active or inactive are those of the source. Rule for the calls: active = hit-call score of the fitted dose curve at least 0.9, where 1 is the maximum; inactive = score below 0.9.

Experiments:
Details in all cases: mRNA level, 48 h; actives raise or lower the signal
[1] = read-out: Cyclin D1 (CCND1), CCND1 (gene 595); test: LTEA_HepaRG_CCND1: Life Technologies and Expression Analysis (LTEA) Assay for Cyclin D1 (CCND1) using HepaRG (AID 2283451)
How it was run: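 HepaRG plated 48 h, medium switched to serum-free induction medium, chemicals added in duplicate (top 100 uM, half-log steps, 0.5% DMSO) for 48 h, cells lysed, RNA measured by TaqMan qRT-PCR.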

[2] = read-out: catalase (CAT), CAT (gene 847); test: LTEA_HepaRG_CAT: Life Technologies and Expression Analysis (LTEA) Assay for catalase (CAT) using HepaRG (AID 2283452)
How it was run: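 Expression of CAT was quantified by TaqMan qRT-PCR with ACTB/GAPDH/POLR2A normalization after 48 h chemical exposure of HepaRG. Eight-point half-log series, top 100 uM, in 0.5% DMSO; gain or loss fitted against vehicle.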

[3] = read-out: flavin-containing dimethylaniline monooxygenases 3 (FMO3), FMO3 (gene 2328); test: LTEA_HepaRG_FMO3: Life Technologies and Expression Analysis (LTEA) Assay for flavin-containing dimethylaniline monooxygenases 3 (FMO3) using HepaRG (AID 2283453)
How it was run: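 HepaRG, 48 h exposure, 8-pt half-log series from 100 uM, 0.5% DMSO vehicle, duplicates; FMO3 transcript by Fluidigm TaqMan qRT-PCR, housekeeping-normalized; gain/loss fit vs DMSO.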

[4] = read-out: Cytochrome P450 (CYP1A1), CYP1A1 (gene 1543); test: LTEA_HepaRG_CYP1A1: Life Technologies and Expression Analysis (LTEA) Assay for Cytochrome P450 (CYP1A1) using HepaRG (AID 2283454)
How it was run: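 HepaRG, 48 h post-plating switched to serum-free induction medium; 8-pt conc-response (top 100 uM, half-log, 0.5% DMSO), duplicates, 48 h. Lysis in RLT, TaqMan qRT-PCR for CYP1A1; gain or loss vs DMSO.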

[5] = read-out: CFLAR gene, CFLAR (gene 8837); test: LTEA_HepaRG_CFLAR: Life Technologies and Expression Analysis (LTEA) Assay for CFLAR gene using HepaRG (AID 2283455)
How it was run: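 HepaRG, 48 h exposure, 8-pt conc-response (100 uM top, half-log), 0.5% DMSO vehicle, duplicates. CFLAR expression by qRT-PCR; ACTB/GAPDH/POLR2A normalization; gain or loss fit vs DMSO baseline.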

[6] = read-out: Forkhead box O1 (FOXO1), FOXO1 (gene 2308); test: LTEA_HepaRG_FOXO1: Life Technologies and Expression Analysis (LTEA) Assay for Forkhead box O1 (FOXO1) using HepaRG (AID 2283456)
How it was run: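 Readout is FOXO1 transcript level by multiplexed qRT-PCR against three housekeeping genes, curve-fitted in both directions relative to 0.5% DMSO vehicle. Human HepaRG cultures received chemicals for 48 h, up to 100 uM in half-log steps.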

[7] = read-out: ABC Transporter (ABCB1), ABCB1 (gene 5243); test: LTEA_HepaRG_ABCB1: Life Technologies and Expression Analysis (LTEA) Assay for ABC Transporter (ABCB1) using HepaRG (AID 2283460)
How it was run: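 Expression of ABCB1 was quantified by qRT-PCR against three housekeeping genes after human HepaRG cultures received test chemicals for 48 hours. Concentrations spanned eight half-log steps topping at 100 uM in 0.5% DMSO; gain or loss of signal was fitted relative to vehicle.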

[8] = read-out: growth arrest and DNA damage 45 (GADD45B), GADD45B (gene 4616); test: LTEA_HepaRG_GADD45B: Life Technologies and Expression Analysis (LTEA) Assay for growth arrest and DNA damage 45 (GADD45B) using HepaRG (AID 2283461)
How it was run: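 HepaRG, ~100,000 cells/well, 48 h plating; serum-free induction medium; cpd 100 uM top, half-log x8, 0.5% DMSO, duplicate, 48 h; lysis in RLT, RNA isolation, qRT-PCR; norm ACTB/GAPDH/POLR2A; bidirectional fit vs DMSO.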

[9] = read-out: ABC Transporter (ABCC3), ABCC3 (gene 8714); test: LTEA_HepaRG_ABCC3: Life Technologies and Expression Analysis (LTEA) Assay for ABC Transporter (ABCC3) using HepaRG (AID 2283462)
How it was run: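 Human HepaRG, 48 h dosing, 8-pt half-log series from 100 uM, 0.5% DMSO vehicle, duplicates. ABCC3 mRNA by TaqMan qRT-PCR, housekeeping-normalized; bidirectional curve fit vs DMSO.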

[10] = read-out: ABC Transporter (ABCB11), ABCB11 (gene 8647); test: LTEA_HepaRG_ABCB11: Life Technologies and Expression Analysis (LTEA) Assay for ABC Transporter (ABCB11) using HepaRG (AID 2283463)
How it was run: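 ABCB11 transcript levels are read by Fluidigm TaqMan qRT-PCR after 48 h chemical treatment of human HepaRG cells. Concentrations span 100 uM downward in half-log steps with 0.5% DMSO; gain or loss is fitted against DMSO controls.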

[11] = read-out: ABC Transporter (ABCC2), ABCC2 (gene 1244); test: LTEA_HepaRG_ABCC2: Life Technologies and Expression Analysis (LTEA) Assay for ABC Transporter (ABCC2) using HepaRG (AID 2283464)
How it was run: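 HepaRG, 48 h post-plating; serum-free induction medium; cpd 8-pt, 100 uM top, half-log, 0.5% DMSO, duplicate, 48 h. Readout: ABCC2 mRNA by qRT-PCR, norm. ACTB/GAPDH/POLR2A. Bidirectional fit vs DMSO baseline.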

[12] = read-out: Broad substrate specificity ATP-binding cassette transporter ABCG2 (Homo sapiens) (UniProt Q9UNQ0); test: LTEA_HepaRG_ABCG2: Life Technologies and Expression Analysis (LTEA) Assay for ABC Transporter (ABCG2) using HepaRG (AID 2283465)
How it was run: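 Read-out is ABCG2 mRNA induction or loss quantified by qRT-PCR after 48 h chemical treatment of human HepaRG cells, normalized to three housekeeping genes. Concentrations reached 100 uM top in half-log steps; fitting was bidirectional against 0.5% DMSO.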

[13] = read-out: ATP-citrate lyase (ACLY), ACLY (gene 47); test: LTEA_HepaRG_ACLY: Life Technologies and Expression Analysis (LTEA) Assay for ATP-citrate lyase (ACLY) using HepaRG (AID 2283466)
How it was run: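 HepaRG, 48 h exposure, 8-pt half-log dilutions (top 100 uM), 0.5% DMSO. Readout: ACLY mRNA, TaqMan qRT-PCR, housekeeping-normalized (ACTB/GAPDH/POLR2A). Bidirectional curve fit vs DMSO.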

[14] = read-out: Peroxisomal acyl-coenzyme A oxidase 1 (ACOX1) gene, ACOX1 (gene 51); test: LTEA_HepaRG_ACOX1: Life Technologies and Expression Analysis (LTEA) Assay for Peroxisomal acyl-coenzyme A oxidase 1 (ACOX1) gene using HepaRG (AID 2283467)
How it was run: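 Measured by qRT-PCR against three housekeeping genes: ACOX1 transcript change in human HepaRG cells after 48 h dosing. Concentrations ran up to 100 uM in half-log steps. Curves were fitted bidirectionally relative to 0.5% DMSO.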

[15] = read-out: Alkaline Phosphatase, Placental (ALPP) gene, ALPP (gene 250); test: LTEA_HepaRG_ALPP: Life Technologies and Expression Analysis (LTEA) Assay for Alkaline Phosphatase, Placental (ALPP) gene using HepaRG (AID 2283468)
How it was run: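 HepaRG, 48 h plating then 48 h dosing, serum-free induction medium, 0.5% DMSO. 8 conc, half-log, max 100 uM, duplicates. Endpoint: ALPP transcript by qRT-PCR, housekeeping-normalized; gain or loss fitted vs DMSO.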

[16] = read-out: Bcl-2 (BAD) gene, BAD (gene 572); test: LTEA_HepaRG_BAD: Life Technologies and Expression Analysis (LTEA) Assay for Bcl-2 (BAD) gene using HepaRG (AID 2283469)
How it was run: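 BAD transcript change, measured by qRT-PCR against three housekeeping genes and fitted in both directions relative to 0.5% DMSO, after 48 h chemical treatment of human HepaRG liver cells at concentrations up to 100 uM.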

[17] = read-out: Bcl-2 (BAX) gene, BAX (gene 581); test: LTEA_HepaRG_BAX: Life Technologies and Expression Analysis (LTEA) Assay for Bcl-2 (BAX) gene using HepaRG (AID 2283470)
How it was run: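 Differentiated human HepaRG cells, plated 48 h then switched to serum-free induction medium, were exposed 48 h to 8 half-log concentrations up to 100 uM in 0.5% DMSO; BAX mRNA measured by qRT-PCR, normalized to ACTB, GAPDH, POLR2A.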

[18] = read-out: Forkhead box O3 (FOXO3), FOXO3 (gene 2309); test: LTEA_HepaRG_FOXO3: Life Technologies and Expression Analysis (LTEA) Assay for Forkhead box O3 (FOXO3) using HepaRG (AID 2283459)
How it was run: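 HepaRG, 48 h post-dose; 8 conc., half-log from 100 uM, 0.5% DMSO, duplicates; serum-free induction medium. Readout: FOXO3 mRNA, TaqMan qRT-PCR, housekeeping-normalized. Bidirectional curve fit vs DMSO baseline.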

[19] = read-out: growth arrest and DNA damage 45 (GADD45A), GADD45A (gene 1647); test: LTEA_HepaRG_GADD45A: Life Technologies and Expression Analysis (LTEA) Assay for growth arrest and DNA damage 45 (GADD45A) using HepaRG (AID 2283458)
How it was run: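 Differentiated HepaRG cells were exposed in duplicate for 48 h in serum-free induction medium to 8-point half-log concentrations up to 100 uM in 0.5% DMSO. GADD45A mRNA was measured by TaqMan qRT-PCR, normalized to ACTB, GAPDH and POLR2A, with bidirectional fitting versus DMSO.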

Measured: AC50

Broad substrate specificity ATP-binding cassette transporter ABCG2 (Homo sapiens), sequence (Q9UNQ0 whole entry, looked up): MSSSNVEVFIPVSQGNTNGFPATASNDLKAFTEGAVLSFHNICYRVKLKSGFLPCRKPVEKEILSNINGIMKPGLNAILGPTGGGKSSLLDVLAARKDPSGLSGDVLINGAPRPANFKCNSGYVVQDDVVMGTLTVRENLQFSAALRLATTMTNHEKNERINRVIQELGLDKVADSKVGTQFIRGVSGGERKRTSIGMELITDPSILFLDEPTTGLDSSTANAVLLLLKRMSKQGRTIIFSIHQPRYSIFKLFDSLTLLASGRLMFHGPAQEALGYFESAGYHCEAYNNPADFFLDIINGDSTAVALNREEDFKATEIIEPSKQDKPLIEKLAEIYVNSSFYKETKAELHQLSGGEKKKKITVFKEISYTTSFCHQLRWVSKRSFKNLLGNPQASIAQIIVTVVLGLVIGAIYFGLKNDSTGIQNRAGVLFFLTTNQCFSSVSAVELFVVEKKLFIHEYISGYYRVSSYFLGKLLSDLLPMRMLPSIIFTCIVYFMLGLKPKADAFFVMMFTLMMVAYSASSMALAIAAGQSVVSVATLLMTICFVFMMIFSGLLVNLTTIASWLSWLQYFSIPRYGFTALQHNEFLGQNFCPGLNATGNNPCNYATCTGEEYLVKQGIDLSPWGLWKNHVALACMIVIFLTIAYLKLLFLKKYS

CCCCC(C#N)(Cn1cncn1)c1ccc(Cl)cc1 (configuration not stated)
active: [4] 27.1 µM | [7] 13.1 µM | [10] 91.7 µM | [12] 4.77 µM | [13] 50 µM
not listed: [18] | [19]
inactive: all other assays above

O=c1n(Cl)c(=O)n(Cl)c(=O)n1Cl
active: [4] 60.2 µM
not listed: [9] | [19]
inactive: all other assays above

COP(=O)(OC)O/C(C)=C/C(=O)N(C)C
active: [10] 11 µM
not listed: [9]
inactive: all other assays above
